An excerpt weighted towards active compounds, which were near 1.5% of everything screened.
WRN inhibitor: blocks human WRN helicase; 0.46% of 360,000 active; AID 651768; Potency, µM (top dose mostly 114 µM), hits mostly inhibitors; WRN helicase unwinding, fluorescent forked duplex, kinetic; note: nearly all actives have a fitted effect of over 55% in size
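Kinetic red-fluorescence monitoring (525/598 nm) tracks WRN helicase activity after 100 nM fluorophore-quencher forked duplex and 2 mM ATP are added to 20 nM enzyme pretreated 15 min at room temperature with compound.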
FEN1 inh-1: inhibitors of human flap endonuclease 1; P39748; Recombinant FEN1 flap cleavage, fluorescence, 15 min; Potency, µM (titrated, usually from 114 µM), usual class: inhibitors; 0.35% of 390,000 active; AID 588795; note: nearly all actives have a fitted effect of over 65% in size
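With each library titrated from low to high concentration, compounds met 10 nM FEN1 for 15 min at room temperature before 50 nM substrate was added; readings at 0 and 15 min fed four-parameter Hill curve fits.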
Tb PFK inh: inhibitors of T. brucei phosphofructokinase; AID 485367; 0.17% of 330,000 active; O15648; Potency, µM (top dose mostly 57.5 µM), hits mostly inhibitors; T. brucei PFK, ADP-Glo luminescence; note: nearly all actives have a fitted effect of over 60% in size
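ADP-Glo luminescence quantified ADP after 45 min at room temperature, with 1.25 nM T. brucei PFK, 0.1 mM ATP and 0.5 mM fructose-6-phosphate in pH 8.0 TEA buffer. qHTS titrations up to 57 µM; curves classified by quality.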
TDP1 inh: TDP1 (human) enzyme inhibition; Q9NUW8; recombinant TDP1, AlphaScreen DNA substrate cleavage; Potency, µM (highest dose often 130 µM), most hits filed as inhibitors; 0.28% of 350,000 active; note: nearly all actives have a fitted effect of over 40% in size
Target sequence (Q9NUW8 whole entry, looked up): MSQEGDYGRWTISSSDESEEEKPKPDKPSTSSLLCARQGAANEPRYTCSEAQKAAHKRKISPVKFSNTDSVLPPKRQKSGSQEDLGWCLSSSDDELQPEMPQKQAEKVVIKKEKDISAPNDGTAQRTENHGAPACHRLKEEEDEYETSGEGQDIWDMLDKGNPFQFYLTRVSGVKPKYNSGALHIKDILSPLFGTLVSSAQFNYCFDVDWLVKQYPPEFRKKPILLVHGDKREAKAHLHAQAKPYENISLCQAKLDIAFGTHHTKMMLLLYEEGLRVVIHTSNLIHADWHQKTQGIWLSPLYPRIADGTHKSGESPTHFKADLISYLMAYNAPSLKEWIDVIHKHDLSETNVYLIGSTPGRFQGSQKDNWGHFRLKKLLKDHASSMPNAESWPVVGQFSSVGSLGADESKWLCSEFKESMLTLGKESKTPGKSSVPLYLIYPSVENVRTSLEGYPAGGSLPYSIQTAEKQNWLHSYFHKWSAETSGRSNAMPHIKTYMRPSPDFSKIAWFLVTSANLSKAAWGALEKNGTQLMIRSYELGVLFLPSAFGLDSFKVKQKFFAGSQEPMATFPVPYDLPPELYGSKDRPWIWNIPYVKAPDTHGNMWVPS
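Recombinant human Tdp1 (E. coli-expressed, 1 nM final) preincubated with compounds 15 min at room temperature, then 5'-biotin/3'-phosphotyrosine-FITC DNA substrate (15 nM final) added for 5 min. AlphaScreen beads (10 ug/ml final) added 10 min; cleavage lowers signal.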
Tb PGK inh: inhibitors of T. brucei phosphoglycerate kinase; P07378; PGK/GAPDH coupled, Kinase-Glo luminescence, 60 min; Potency, µM (top dose mostly 57.5 µM), usual class: inhibitors; 0.043% of 380,000 active; AID 602233; note: nearly all actives have a fitted effect of over 60% in size
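Recombinant glycosomal PGK reaction used 1,3-bisphosphoglycerate generated in-well by GAPDH (100nM final) in 100mM TEA pH 7.6, 5mM MgCl2, 0.01% Tween-20. After 60 minutes at room temperature, ATP was read by Kinase-Glo Plus luminescence end-point.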
PI5P4Ka inh: blocks human PI5P4K alpha kinase activity; max response, %; 1.2% of 330,000 active; PI5P4Kalpha enzyme, ADP-Glo luminescence, 60 min; stronger effect = lower value; active = max response of -50% or lower; inconclusive = between -30% and -50%; inactive = -30% or higher; note: value at the top dose of about 77 µM
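Enzyme plus substrate dispensed, test compounds pinned in, then ATP (5 microM final) added. After 60 min at RT, ADP-Glo reagent 1 for 45 min and reagent 2 for 30 min preceded luminescence imaging.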
FEN1 inh-2: confirmation of human FEN1 inhibitors | shares compounds with FEN1 inh-1 | FEN1 flap cleavage, TAMRA/BHQ2 fluorogenic DNA substrate | Potency, µM, hits mostly inhibitors | 79% of 880 active | AID 720498; note: nearly all actives have a fitted effect of over 60% in size
Hits are given with their value; n = inactive; u = inconclusive; x = no result given; [ ] = remark or other dose. Unless noted, calls come from the whole dose curve; as a rule, active = well fitted curve in the direction sought with a large enough effect; inconclusive = small, poorly fitted or top-dose-only effect, or another doubt; inactive = no such curve, though single readings can be large; an effect the other way counts as inactive or inconclusive.

SMILES | WRN inhibitor | FEN1 inh-1 | Tb PFK inh | TDP1 inh | Tb PGK inh | PI5P4Ka inh | FEN1 inh-2
CC(=O)Nc1cccc(S(=O)(=O)Nc2ccc(C)c(C)c2)c1 | x | x | x | n | x | x | x
Cc1cc2[nH]c3c(c[n+](C)c4ccccc34)c2cc1C | n[11.6 µM] | u | n | n | n | n | 3.79
CCN(CC)c1ccc(C(=O)O)cc1 | n | n | n | n | n | n | x
COc1ccc(CCN2C(=O)c3cccc4cccc(c34)C2=O)cc1OC | n | n | n | n | n | n | x
O=C(O)CSc1cc(NS(=O)(=O)c2ccc(Br)cc2)c2ccccc2c1O | 50µM | u | n | x | n | u | 67
N=C1/C(=C\c2ccc(-c3cccc(C(=O)O)c3)o2)C(=O)N=C2SC=C(c3ccccc3)N12 | 40µM | 32µM | n | 50µM | u | -98 | 67
O=c1cc(-c2ccc(O)cc2)oc2ccc3ccccc3c12 | n | u | n | 31.6µM | u | n | u
COc1ccc(-c2cc(=O)c3c(O)cc(OC4OC(COC5OC(C)C(O)C(O)C5O)C(O)C(O)C4O)cc3o2)cc1O (centres undefined) | n[11.6 µM] | 50µM | n | x | n | n | u
COCCCNc1c2c3c(cccc3[nH]c1=O)C(=O)c1ccccc1-2 | 28.2µM | 79.4µM | n | n | n | n | 60.1
O=C(CSc1nnc(-c2ccco2)o1)c1ccc[nH]1 | n | n | n | n | n | -85.6 | u
O=[N+]([O-])c1ccc(/C=N/Nc2nc(N3CCCCCC3)nc(N3CCCCCC3)n2)o1 | n | 35.5µM | n | n | n | n | 37.9
CCc1ccc(C(=O)c2cn(CC(=O)Nc3ccc4c(c3)OCO4)c3ccc(OC)cc3c2=O)cc1 | x | 32µM | x | x | n | x | 67
CC1=CC[C@@]2(CO)COC(c3ccccc3O)C1C2 (some centres undefined) | x | x | x | n | x | x | x
N#Cc1nc(Nc2cc(Cl)cc(Cl)c2)nc(NC2CCCC2)n1 | x | x | x | n | x | x | x
CC1(C)Cc2c(C#N)c(N3CCN(C(=O)c4ccco4)CC3)nc(-c3ccco3)c2CS1 | 40µM | u | n | n | n | x | u
Cc1ccc(C)n1-c1cccc(C(=O)O)c1 | x | x | 11µM | u | x | x | 21
c1ccc(-c2nc(-n3ccnc3)nc(-n3ccnc3)n2)cc1 | n | u | n | n | n | n | 42.6
COC(=O)C1=COC(OC2OC(CO)C(O)C(O)C2O)C2C1C=CC2(O)CO (centres undefined) | n | n | n | x | u | n | u
CC(CCN1CCC(CN2C(=O)C(=O)NC[C@@H]2Cc2ccccc2)CC1)c1ccccc1 (some centres undefined) | n | n | x | x | n | n | x
CC(/C=C1\SC(=S)N(NC(=O)c2ccncc2)C1=O)=C\c1ccccc1 | u | n | n | n | n | n | x
c1ccn2c(c1)nc1c2nc2ccccn21 | n | u | n | n | n | x | x
c1cnc2ccc3c(c2c1)COCO3 | n | n | x | x | n | n | x
COc1ccc(/C=N/N2C(=O)CSC2=S)cc1 | n | n | x | n | n[11.5 µM] | x | x
COC(=O)c1cn(-c2ccccc2)nc1C(=O)OC | n | n | n | n | n | x | x
Cc1cccc2c(N=NC(=O)c3ccc(NS(=O)(=O)c4cccs4)cc3)c(O)[nH]c12 | 20µM | u | n | 50µM | u | -77 | 34
SMILES | WRN inhibitor | FEN1 inh-1 | Tb PFK inh | TDP1 inh | Tb PGK inh | PI5P4Ka inh | FEN1 inh-2
COc1ccc(-n2c(-c3ccc(C(C)(C)C)cc3)n[nH]c2=S)c(OC)c1 | n | x | x | x | n | n | x
COc1ccc2noc3c2c1C(=O)c1ccccc1-3 | u | u | x | x | n | n | u
COc1cc(C(=O)N/N=C/c2ccc3c(c2)c2ccccc2n3C)ccc1O | n[11.6 µM] | n | n | n | n | n | x
O=C(O)c1ccc(COc2ccccc2/C=C2\NC(=O)N(Cc3ccc(F)cc3)C2=O)cc1 | n | u | n | n | n | n | x
O=C1c2ccccc2C(=O)c2c(O)c(O)cc(O)c21 | n | u | n | u | u | -106 | 38
Cc1ccc(CN2C(=O)N/C(=C\c3ccc(-c4ccc(C(=O)O)cc4C)o3)C2=O)cc1 | u | 44.7µM | n | 8.91µM | u | n | 75.7
COc1cccc(-c2nc(N3CCN(C)CC3)c3ccccc3n2)c1O | n[11.6 µM] | 50.1µM | n | n | n | n | 37.9
Cn1nnc(NC(=O)/C=C/c2ccco2)n1 | n | n | n | x | n | n | x
